Laboratory results published in PubChem BioAssay AID1051 (The Scripps Research Institute Molecular Screening Center, 2008).
About 340 (0.34%) of roughly 99,000 compounds were called active. The list comes from a sample in which actives are over-represented; it also holds similar structures and randomly drawn compounds. A number with no mark means an inactive call. No stated cut-off is given here; in the data, active means TR-FRET ratio above about 2300; inactive means the rest.

Assay: TR-FRET detection interference compounds, primary screen, artefact control for PPARgamma SRC-1 recruitment agonists, biochemical, TR-FRET emission ratio (AID 1051)
Settings: TR-FRET detection artefact counter-screen, at 8 µM, hits give high values

Structure (SMILES)	TR-FRET ratio
O=C(c1ccc(OC2CCN(Cc3ccccn3)CC2)cc1)N1CCCCCC1	1590
S=c1[nH]nc(-c2ccccc2)n1/N=C/c1c[nH]c2ccccc12	1810
O=C(OCC(=O)N1CCOCC1)c1ccc(N2CCOCC2)c([N+](=O)[O-])c1	2030
CC(=O)Nc1ccc(/C=N/NC(=O)c2cccs2)cc1	1750
CCCOc1ccc(N/C=C/C(=O)C(C)(C)C)cc1	1770
C/C(=N/OC(=O)c1cccc(C(F)(F)F)c1)c1cnccn1	1580
COc1cccc(-n2nc(C(=O)N3CCN(Cc4ccccc4)CC3)c3ccccc3c2=O)c1	1300
CSc1nc2ccccc2c(=O)n1Cc1ccc(F)cc1	1720
Cc1nc(N2CCN(c3ccccn3)CC2)c2c(C)c(C(=O)Nc3ccc(F)cc3)sc2n1	1920
O=S(=O)(NCc1ccccc1)c1ccc(S(=O)(=O)N2CCCC2)cc1	1770
COCCNC(=O)C(OC(=O)c1cccs1)c1ccc(F)cc1 (centres undefined)	1860
O=C(Nc1ccc([N+](=O)[O-])cc1)C1(c2ccccc2)CCOCC1	1740
COc1ccc(Cc2nnc(NC(=O)Cc3cccs3)s2)cc1	1780
COc1ccc(S(=O)(=O)N(C)C)cc1NC(=O)CSc1ncccn1	1990
CCC(=O)N(Cc1cc2ccccc2[nH]c1=O)c1ccc(OC)cc1	1990
Cc1cccc(-c2ncc(CN3CCC(CO)(CCCc4ccccc4)CC3)cn2)c1	1880
Cc1cc(C)cc(C(=O)N(CCc2ccccc2)C2=CC3CCC(C2)N3C)c1 (centres undefined)	1720
O=C(NCc1cccs1)c1cc(-c2ccccn2)nc2ccc(Br)cc12	2520 (active)
COc1cccc(NC(=S)NCc2ccccn2)c1	1990
Cc1noc(C)c1COc1cccc(C(=O)Nc2cccnc2)c1	1740
O=S(=O)(Nc1cc(S(=O)(=O)N2CCOCC2)ccc1N1CCCC1)c1cccs1	1650
O=C(CO/N=C/c1ccccc1OC(F)F)NC1CCCC1	2060
CC1CCCCC1NC(=O)COC(=O)Cc1ccc(Br)cc1 (centres undefined)	1500
Cc1cccc(NC(=O)c2ccc3ccccc3n2)n1	2320 (active)
CC(OC(=O)c1ccc2ccccc2n1)C(=O)c1ccccc1 (centres undefined)	1760
CS/C(=C\[N+](=O)[O-])Nc1ccc(C)cc1	1980
CN(C)C(=O)N1CCNCC1	1920
Cc1ccc(Sc2ccncc2S(N)(=O)=O)cc1	1560
CCC(=O)N1c2ccccc2NC2=C(C(=O)CCC2)C1c1ccco1 (centres undefined)	1690
